22 molecules from PubChem BioAssay AID651658 (Broad Institute, 2012) can be followed below.

The whole screen tested about 340,000 compounds, of which about 5,100 (1.5%) were called active. What follows is part of a selection rich in actives, with near analogues and random picks from the rest. A number with no mark means an inactive call.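 The calls were made as follows: active = mean Tm shift, scaled 0 neutral to 100 positive control, at about 1.3% or above, every replicate too (limit read from the data); inconclusive = no clear call, values can overlap the other calls; inactive = the rest.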

This assay deals with Fibroblast growth factor 22 (Homo sapiens) (UniProt Q9HCT0). The experiment in a line: binders of human FGF22 protein, primary screen, FGF22 synaptogenesis inhibitor project, biophysical, thermal shift, single point (AID 651658). Particulars: recombinant FGF22 thermal shift, SYPRO orange fluorescence; at 9.99 µM; stronger effect = higher value; percent of sucrose octasulfate shift, DMSO zero.
Fibroblast growth factor 22 (Homo sapiens), sequence (Q9HCT0 whole entry, looked up): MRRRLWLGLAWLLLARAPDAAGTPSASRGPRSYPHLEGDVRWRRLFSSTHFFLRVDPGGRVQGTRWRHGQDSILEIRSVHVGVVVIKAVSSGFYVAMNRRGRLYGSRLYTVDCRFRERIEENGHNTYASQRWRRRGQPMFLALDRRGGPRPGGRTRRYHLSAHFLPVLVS
Take `O=C(CSc1nnc2ccccn12)c1ccccc1`: the activity (Tm shift, normalised) was -0.056%.

As to `COc1ccc(CC2(CO)CCN(Cc3cnn(C)c3)CC2)cc1`, the activity (Tm shift, normalised) was 0.198%. Regarding `N#C[C@@H]1[C@@H](c2ccc(-c3cccnc3)cc2)[C@H](CO)N1C(=O)Nc1ccc(F)cc1`, the activity (Tm shift, normalised) is 0.238%. Regarding `CN(c1ccccc1)S(=O)(=O)c1cc(C(=O)OCC(=O)N2CCN(C(=O)c3ccco3)CC2)ccc1Cl`, the activity (Tm shift, normalised) is 43.1% (active). `CCCNC(=O)N1C[C@@H](O)COC[C@H]2O[C@H](CC(=O)NCCCN3CCOCC3)CC[C@@H]21`: the activity (Tm shift, normalised) was -0.348%. With `C[C@@H]1CCCCO[C@H](CN(C)Cc2ccccc2)[C@@H](C)CN([C@H](C)CO)C(=O)c2cc(NC(=O)Cc3ccccc3)ccc2O1` the figure was 0.467%.

For `C[C@@H]1CN([C@H](C)CO)C(=O)c2cc(-c3cccc(C(=O)N(C)C)c3)cnc2O[C@H]1CN(C)S(=O)(=O)c1ccc(F)cc1`, the activity (Tm shift, normalised) is -0.014%. In the case of `O=C(NN=Cc1ccc([N+](=O)[O-])cc1)C1CC1`, the activity (Tm shift, normalised) is -0.001%. With `COc1ccc(N2CCN(C(=O)COC(=O)c3cccc(S(=O)(=O)Nc4ccccc4OC)c3)CC2)cc1`, the activity (Tm shift, normalised) is -0.159%. As for `COc1ccc(NC(=O)N[C@H]2CC[C@@H](CCNC(=O)c3cc(Cl)cc(Cl)c3)O[C@H]2CO)cc1`, the activity (Tm shift, normalised) is 0.37%. On to `O=C(Cc1ccccc1)N1CC2(C1)[C@H](c1ccccc1)[C@@H](CO)N2C(=O)c1cccnc1`, for which the activity (Tm shift, normalised) was -0.085%. With `C[C@@H]1CN([C@H](C)CO)S(=O)(=O)c2ccc(-c3ccncc3)cc2O[C@H]1CN(C)S(=O)(=O)c1ccccc1F` the figure was -0.04%; with `C[C@@H]1CN([C@@H](C)CO)S(=O)(=O)c2ccc(C#CC3(O)CCCC3)cc2O[C@H]1CN(C)C(=O)c1ccncc1`, -0.043%. For the molecule `CCN(CC(=O)NC(=O)NCc1ccccc1)Cc1nc2ccccc2c(=O)[nH]1`, the activity (Tm shift, normalised) is 43% (active). As for `O=C(Cn1cnc2ccccc21)Nc1ccccc1-c1ccccc1`, the activity (Tm shift, normalised) is 0.098%. The value for `S=C(Nc1ccc(Cl)cc1Cl)N1CCCC1` was -0.146%; that for `Cc1ccc(NC(=O)CSc2nc(CSc3ccc(C)cc3)cc(=O)[nH]2)cc1` was 44% (active). For the molecule `Cc1ccc(S(=O)(=O)Nc2ccc3c(c2)C(=O)N([C@H](C)CO)C[C@H](C)[C@@H](CN(C)C(=O)NC(C)C)OCCCC[C@@H](C)O3)cc1`, the activity (Tm shift, normalised) was 0.879%. For `C[C@@H]1CN([C@H](C)CO)C(=O)Cc2cc(NC(=O)Cn3cnnn3)ccc2O[C@H]1CN(C)Cc1ccc(C(F)(F)F)cc1`, the activity (Tm shift, normalised) is 1.38% (active). On to `O=C(CN1CCOCC1)N1CC(=O)N2[C@H](C1)[C@H](c1ccc(/C=C/c3ccccc3)cc1)[C@@H]2CO`, for which the activity (Tm shift, normalised) was -0.125%. The value for `CCn1ccnc1CN(C)C(=O)c1ccc2nc(Cc3ccc(OC)cc3)oc2c1` was 1.62% (active); that for `CNC(=O)C[C@H]1C(=O)N(Cc2ccccc2)C[C@@H]1CSC` was 0.23%.
